Each compound was assayed on Vero E6 infected with SARS-CoV-2 (assay: inhibition of SARS-CoV-2 cytopathic effect; higher = more antiviral protection, active = above 15). Settings: 100 nM; 48 h.

`COc1cccc(Nc2ncnn3ccc(CN4CC[C@@H](N)[C@H](O)C4)c23)c1` was tested. Which “inhibition of SARS-CoV-2 cytopathic effect” value (“inhibition” for short) did it give?
The value was -6.81% (inactive).

`C[N+](C)(C)CCCCCCCCCC[N+](C)(C)C` [decamethonium] was tested. Which “inhibition” value did it give?
The value was -5.16% (inactive).

Which “inhibition” value does the source give for `Cc1ccnc2c1NC(=O)c1cccnc1N2C1CC1` [nevirapine] here?
The value was 0.61% (inactive).

With `CS(=O)(=O)Nc1ccc(-c2coc3cc(OCc4cccc(C(=O)O)c4)ccc3c2=O)cc1` as the compound, how does the “inhibition” value read?
The value was -1.1% (inactive).

`CCc1nc2ccc(Cl)cn2c1C(=O)NCc1ccc(N2CCC(c3ccc(OC(F)(F)F)cc3)CC2)cc1` was tested. Which “inhibition” value did it give?
Its value is -0.55% (inactive).

Which “inhibition” value does the source give for `C=CC1=C(C(=O)O)N2C(=O)[C@@H](NC(=O)/C(=N\O)c3csc(N)n3)[C@H]2SC1` [cefdinir] here?
Its value is 2.17% (inactive).

`C[N+]12CCCCC1CCC(=C(c1cccs1)c1cccs1)C2` (centres undefined) [tiquizium] was tested. Which “inhibition” value did it give?
Its value is 2.71% (inactive).

How did the “inhibition” value turn out when `Cc1cc(OCCCS(C)(=O)=O)cc(C)c1-c1cccc(COc2ccc3c(c2)OC[C@H]3CC(=O)O)c1` was run?
Its value is -0.31% (inactive).

`CCn1cc(C(=O)O)c(=O)c2cc(F)c(N3CCN(C)CC3)cc21` [pefloxacin] was tested. Which “inhibition” value did it give?
Its value is 2.84% (inactive).

`CC(C)C(=O)Nc1ccc([N+](=O)[O-])c(C(F)(F)F)c1` [flutamide] was tested. Which “inhibition” value did it give?
Its value is -3.44% (inactive).

For `Cc1ncc([N+](=O)[O-])n1CC(O)CN1CCOCC1` (centres undefined) [morinidazole], which “inhibition” value is on record?
The value was -0.51% (inactive).

With `O=c1c2ccccc2[se]n1-c1ccccc1` [Ebselen] as the compound, how does the “inhibition” value read?
Its value is 0.59% (inactive).

`CCCc1cc(C(N)=S)ccn1` [protionamide] was tested. Which “inhibition” value did it give?
The value was 1.7% (inactive).

How did the “inhibition” value turn out when `C#CCOC(=O)C1=CCCN(C)C1` [arecaidine-propargyl-ester] was run?
The value was -0.74% (inactive).

With `Cc1c(-c2ccc(O)cc2)n(Cc2ccc(OCCN3CCCCCC3)cc2)c2ccc(O)cc12` [bazedoxifene] as the compound, how does the “inhibition” value read?
The value was -2.44% (inactive).

How did the “inhibition” value turn out when `CN(Cc1ccccc1)C(=O)[C@H](Cc1ccc2ccccc2c1)NC(=O)[C@@H]1C[C@@H](O)CN1C(=O)c1cn(C)c2ccccc12` was run?
The value was 3.48% (inactive).

`NC1(c2ccc(-c3nc4ccn5c(=O)[nH]nc5c4cc3-c3ccccc3)cc2)CCC1` was tested. Which “inhibition” value did it give?
The value was 2.84% (inactive).

`CN(C)CCCSc1ccccc1NC(=O)/C=C/c1ccccc1` [cinanserin] was tested. Which “inhibition” value did it give?
Its value is -0.47% (inactive).

Which “inhibition” value does the source give for `c1cc(Cc2cnc[nH]2)ccn1` [immethridine] here?
The value was 0.76% (inactive).

For `COc1cc(C(=O)N2CCC(N3CCN(C)CC3)CC2)ccc1Nc1ncc2c(n1)N(C)c1ccccc1C(=O)N2C`, which “inhibition” value is on record?
The value was 2.57% (inactive).

How did the “inhibition” value turn out when `CC/C(=C(\c1ccc(O)cc1)c1ccc(OCCN(C)C)cc1)c1ccccc1` [afimoxifene] was run?
Its value is 3.76% (inactive).

Which “inhibition” value does the source give for `COc1cc(N2CCC(N3CCN(C)CC3)CC2)ccc1Nc1ncc(Cl)c(Nc2ccccc2P(C)(C)=O)n1` [brigatinib] here?
Its value is -2.21% (inactive).

For `CC#CCOC(=O)c1c(C)nc2sc3c(c2c1N)CCC(O)C3` (centres undefined), which “inhibition” value is on record?
Its value is 3.12% (inactive).

`O=C(O)CCC(=O)OC[C@@H](NC(=O)C(Cl)Cl)[C@H](O)c1ccc([N+](=O)[O-])cc1` [chloramphenicol-sodium-succinate] was tested. Which “inhibition” value did it give?
Its value is 2.32% (inactive).

How did the “inhibition” value turn out when `CC(C)[C@H]1CC[C@H](C(=O)N[C@H](Cc2ccccc2)C(=O)O)CC1` [nateglinide] was run?
Its value is 0.38% (inactive).

For `CC(C)(C)c1ccc(S(=O)(=O)/C=C/C#N)cc1`, which “inhibition” value is on record?
The value was 0.24% (inactive).

`COc1ccc(S(=O)(=O)N2CCCN(S(=O)(=O)c3ccc(OC)c(OC)c3)CC2)cc1OC` was tested. Which “inhibition” value did it give?
The value was -0.96% (inactive).

For `Cc1ccc(-n2sc(=O)n(Cc3ccc(F)cc3)c2=O)cc1`, which “inhibition” value is on record?
The value was 0.17% (inactive).

For `CCC[C@@H]1C[C@@H](C(=O)N[C@@H]([C@H]2O[C@H](SC)[C@H](O)[C@@H](O)[C@H]2O)[C@@H](C)O)N(C)C1` [lincomycin], which “inhibition” value is on record?
The value was -0.29% (inactive).

How did the “inhibition” value turn out when `C[N+](C)(C)CCOC(=O)CCC(=O)OCC[N+](C)(C)C` [succinylcholine-chloride] was run?
Its value is -2.35% (inactive).

Which “inhibition” value does the source give for `CC(=O)SC[C@@H](C)C(=O)N1CCC[C@H]1C(=O)N[C@@H](Cc1ccccc1)C(=O)O` [alacepril] here?
The value was 0.98% (inactive).

How did the “inhibition” value turn out when `COc1ccc(-c2cnc3c(-c4cccc5ncccc45)cnn3c2)cc1` was run?
The value was 0.925% (inactive).

How did the “inhibition” value turn out when `Nc1nc(Cl)nc2c1ncn2[C@@H]1O[C@H](CO)[C@@H](O)[C@@H]1F` [clofarabine] was run?
The value was 1.42% (inactive).

Which “inhibition” value does the source give for `Cc1cc(N)c2ccccc2[n+]1CCCCCCCCCC[n+]1c(C)cc(N)c2ccccc21` [dequalinium] here?
The value was -2.33% (inactive).

Which “inhibition” value does the source give for `NC12CC3CC(CC(C3)C1)C2` [amantadine] here?
Its value is 0.25% (inactive).

Which “inhibition” value does the source give for `CCNC(C)CN1CCc2c(c(=O)oc3ccccc23)C1` (centres undefined) here?
The value was -0.83% (inactive).

Which “inhibition” value does the source give for `C/C(=N\c1ccccc1N)c1c(C)cc(=O)n(O)c1O` here?
The value was -1.91% (inactive).

With `c1ccc(CCNc2nc(-c3ccccc3)cs2)cc1` [fanetizole] as the compound, how does the “inhibition” value read?
The value was -2.73% (inactive).

Which “inhibition” value does the source give for `C[C@@H]([C@H](O)c1ccc(O)cc1)N1CCC(Cc2ccccc2)CC1` (racemic) [ifenprodil] here?
The value was 0.52% (inactive).

From the supplement of paper PMC13380429
